Screening results from PubChem.
BL2 CD40 inh: CD40 pathway inhibition in BL2 cells; 83,000 tested, 0.94% active; inhibition, % at 10 µM; AID 1053188; BL2 NF-kB luciferase reporter, CD40L-induced, 4 h;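 active = mean inhibition of at least 50% with a set share of replicates also reaching that level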;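 note: 0% = neutral control wells and 100% = IKK inhibitor VII at 50 µM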
Active calls of the source: *; [ ] = dose if it differs, or a comment. Only a selection was taken, and hits are over-represented in it overall.

SMILES	BL2 CD40 inh
Cc1cc(C(=O)NCCCC(=O)O)c(C)o1	25
Nc1c(C(=O)N2CCOCC2)sc2nc3c(cc12)CCC3	-51
COc1ccc(S(=O)(=O)N(C)C[C@@H]2OCCCC[C@H](C)Oc3ccc(NC(=O)Nc4ccc(C(F)(F)F)cc4)cc3C(=O)N([C@@H](C)CO)C[C@@H]2C)cc1	-6
CCCOC(=O)c1ccc(O)c(OC)c1	15
CC(=O)Nc1ccc2c(c1)CC(=O)N(C)C[C@H](C)[C@@H](CN(C)C(=O)OC(C)(C)C)O2	-30
CCCCNC(=O)C1(C)CCN1C(=O)c1cc(-c2cccs2)oc1C (configuration not stated)	105*
CC(=O)N(C)C[C@H]1Oc2ccc(NC(=O)NC(C)C)cc2CC(=O)N(C)C[C@H]1C	-4
N#Cc1cnc(Nc2nc3ccccc3o2)nc1-c1ccccc1	-20
CCCC(=O)O[C@]1(C(=O)CCl)[C@@H](C)C[C@H]2[C@@H]3CCC4=CC(=O)C=C[C@]4(C)[C@@]3(F)C(=O)C[C@@]21C	42
CNC[C@@H]1Oc2ccc(NC(=O)NC(C)C)cc2CC(=O)N(C)C[C@H]1C	-5
c1ccc(-c2nccc(-c3ccc4c(c3)OCO4)n2)cc1	-88
CCC(=O)O[C@]1(C(=O)CCl)[C@@H](C)C[C@H]2[C@@H]3CCC4=CC(=O)C=C[C@]4(C)[C@@]3(F)[C@@H](O)C[C@@]21C	45*
Cc1ccccc1S(=O)(=O)N1CC[C@H]2[C@H](CO)Nc3ccc(-c4cccc(C#N)c4)cc3[C@H]21	-20[25 µM]
COC(=O)c1ccccc1-c1c2ccc(=N)cc-2oc2cc(N)ccc12	49*
O=C1c2cccc3c([N+](=O)[O-])ccc(c23)C(=O)N1Cc1cccnc1	84*
C[C@@H]1CN([C@@H](C)CO)C(=O)Cc2cc(NC(=O)Cc3cn(C)c4ccccc34)ccc2O[C@@H]1CN(C)C(=O)Nc1ccccc1	-3
CC(C)(C)[C@H](N)C(=O)N[C@H]1CCC2C3CC=C4C[C@@H](O)CC[C@]4(C)C3CC[C@@]21C (some centres not stated)	103*
CC(C)[C@H]1COCn2nncc2CC[C@H](Cc2ccc(Cl)cc2)C(=O)N1	24[25 µM]
Cc1c(CCOC(=O)C23CC4CC(CC(C)(C4)C2)C3)sc[n+]1CC(=O)c1ccccc1	42
O=C(N/N=C/C1CCCCC1)c1ccccn1	-42
COc1ccc2c3c(n(C)c2c1)[C@H](CO)N(C(=O)Nc1ccc(F)cc1)CC31CCN(C(=O)c2ccc3c(c2)OCO3)CC1	65*[25 µM]
c1ccc(OCCSc2nnnn2-c2ccccc2)cc1	-20
c1ccc(-c2nnc3n2N=C(c2ccc4c(c2)OCO4)CS3)nc1	6
O=C(C[C@H]1CC[C@@H]2[C@H](COC[C@@H](O)CN2CC2CCCC2)O1)NCc1ccc(Cl)cc1	4
C[C@H]1CN([C@@H](C)CO)C(=O)c2cccc(NS(=O)(=O)c3ccc(Cl)cc3)c2O[C@@H]1CN(C)Cc1ccc(C(=O)Nc2ccccc2N)cc1	-55[25 µM]
SMILES	BL2 CD40 inh
COc1ccccc1CN(C)C[C@@H]1OCc2ccccc2-c2ccccc2C(=O)N([C@@H](C)CO)C[C@@H]1C	-13[25 µM]
CCN(CC)CCn1c2ccccc2c(=O)c2c(O)ccc(O)c21	-12
CC(C)c1cn(CC[C@@H]2CC[C@@H](NC(=O)C3CCCCC3)[C@H](CO)O2)nn1	3
CCOC(=O)C1CCN(C(=O)c2cccs2)CC1	9
CC(=O)Nc1ccc(Sc2ccc([N+](=O)[O-])o2)cc1	86*
CC(=O)Nc1ccc2c(c1)CC(=O)N(C)C[C@H](C)[C@H](CN(C)C)O2	5
CN1CCN(C(=O)C[C@@H]2C[C@@H]3c4cc(NC(=O)NC5CCCCC5)ccc4O[C@@H]3[C@@H](CO)O2)CC1	11
C[C@@H]1CCCCO[C@@H](CN(C)Cc2ccc(Cl)c(Cl)c2)[C@H](C)CN([C@H](C)CO)C(=O)c2cc(NS(=O)(=O)c3cccs3)ccc2O1	58*[25 µM]
COc1c(C(=O)Nc2ccc(Cc3ccncc3)cc2)ccc2ccccc12	-25
CC1CCN(S(=O)(=O)c2ccc3c(c2)oc(=O)n3C)CC1	8
CCCNC(=O)C[C@H]1C[C@H]2c3cc(NC(=O)NC4CCCC4)ccc3O[C@H]2[C@@H](CO)O1	-13
C[C@@H]1CN([C@H](C)CO)C(=O)c2ccccc2-c2ccccc2CO[C@@H]1CN(C)C(=O)CCC(F)(F)F	-16[25 µM]
COc1cccc(Nc2nc(-c3ccc4c(c3)OCCO4)cs2)c1	-94
O=C(NCC1CCCCC1)[C@@H]1[C@@H](CO)[C@@H]2Cn3c(cccc3=O)[C@@H]2N1C(=O)CC1CC1	6[25 µM]
COc1cccc(-c2ccc3n(c2=O)C[C@@H]2[C@@H](CO)[C@H](C(=O)NC4CCCC4)[C@H]3N2C)c1	0
CC(C)C(NC(=O)CN1C(=O)c2ccccc2S1(=O)=O)C(C)C	-1
Fc1ccc(CN2[C@@H]3CN(CC(F)(F)F)C[C@H]2C3c2ccccc2)cc1 (some centres not stated)	1
CO[C@H]1CN(C)C(=O)c2cc(NC(=O)C3CC3)ccc2OC[C@@H](C)N(C(=O)C2CCOCC2)C[C@H]1C	-11
Cc1noc(C)c1S(=O)(=O)Nc1ccc2c(c1)C(=O)N([C@H](C)CO)C[C@@H](C)[C@H](CN(C)C(=O)Nc1cccc3ccccc13)OCCCC[C@@H](C)O2	75*[25 µM]
CC(C)n1cnc2c(NCc3ccccc3O)nc(NCCCO)nc21	-2[25 µM]
C/C(=N\OCC(=O)Nc1nc2ccccc2s1)c1ccccc1	13
N#C[C@H]1[C@H](c2ccc(C#Cc3ccccc3F)cc2)[C@@H](CO)N1C(=O)C1CC1	50*[25 µM]
COCCn1c(C)cc(C(=O)COC(=O)c2ccc(-n3nc(C)cc3C)cc2)c1C	8
N#C[C@@H]1[C@H](c2ccc(C#Cc3ccc(F)cc3)cc2)[C@@H](CO)N1C(=O)C1CC1	72*
O=C1N[C@@H](c2ccccc2)COCc2cn(nn2)CC[C@@H](Cc2ccc(C(F)(F)F)cc2)C(=O)N[C@@H](c2ccccc2)COCc2cn(nn2)CC[C@H]1Cc1ccc(C(F)(F)F)cc1	8
SMILES	BL2 CD40 inh
CCC(=O)N1CCCCN2[C@H](CO)[C@H](c3ccc(C#Cc4ccccc4)cc3)[C@@H]2C1	22[25 µM]
CN1C(=O)c2cc(NC(=O)C3CCCC3)ccc2OC[C@@H]2O[C@@H](CC(=O)NCCc3ccncc3)CC[C@H]21	2
c1ccc(-c2noc(-c3ccno3)n2)nc1	-25
CN(CC(=O)Nc1ccccc1Br)C(=O)CNC(=O)c1ccc2c(c1)OCO2	-4
CC=Cc1ccc2n(c1=O)C[C@H]1[C@H](CO)[C@@H](C(=O)NCCC)N(C(=O)CC3CC3)[C@@H]21 (mixture of isomers)	-7[25 µM]
OC1CC2CCC(C1)N2CCCN1c2ccccc2Sc2ccc(Cl)cc21 (configuration not stated)	54*
